# Bioassay records deposited in PubChem by National Center for Advancing Translational Sciences (NCATS).
# Compounds with a hit are over-represented: about 8% of the library has one in this group of screens.
# KB-V1 cytotox: KB-V1 MDR subline cytotoxicity. KB-V1 MDR cells viability, CellTiter-Glo, 72 h. Potency, µM (doses to about 46.1 µM), most hits filed as cytotoxic. hit rate 3.4% among 400,000; note: % is set by controls: 0 for no effect and ±100 for the full control effect; nearly all actives have a fitted effect of over 60% in size
#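 Drug-selected KB-V1 cells, grown in DMEM lacking phenol red with 10% FBS, receive compound titrations; after three days at 37 degrees C, surviving cell ATP is quantified by CellTiter-Glo luminescence and responses normalized and curve-fitted.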
# SW480 rerep: DNA re-replication induction in SW480 cells. SW480 DNA re-replication, Hoechst DNA content imaging, 48 h. hit rate 1.8% among 340,000. Potency, µM (highest dose often 46.1 µM), for inactives: top-dose re-replication activation, usual class: activators. AID 624297; note: % of control where 0% means no effect; nearly all actives have a fitted effect of over 55% in size
#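 250 cells/well; 23 nL cpd via pin tool; 48 hr, 37 C, 5% CO2; Hoechst 40 min; imager read of total nuclear intensity, ex 405/em 500-530 nm.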
# KB-3-1 cytotox: kills parental KB-3-1 adenocarcinoma cells. KB-3-1 viability, CellTiter-Glo ATP luminescence, 72 h. Potency, µM (series often up to 46.1 µM), most hits filed as cytotoxic. hit rate 1.4% among 400,000. AID 1347075; note: % is set by controls: 0 for no effect and ±100 for the full control effect; nearly all actives have a fitted effect of over 60% in size
#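 Multi-concentration cytotoxicity screen in KB-3-1 cells grown in DMEM lacking phenol red with 10% FBS. After 72 h at 37 °C with compound, ATP-dependent luminescence was recorded.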
# MCF10A rerep: induces DNA re-replication in MCF 10a normal breast cells; MCF 10A DNA re-replication, Hoechst nuclear intensity, 48 h; Potency, µM (highest dose often 46.1 µM), for inactives: top-dose activity, positive = re-replication, hits mostly activators; hit rate 2.9% among 350,000; AID 624296; note: % of control where 0% means no effect; nearly all actives have a fitted effect of over 50% in size
# HT1080 IDH1KD tx: HT-1080 IDH1 knockdown cell toxicity (counter line); HT-1080 IDH1 knockdown viability, ATP luminescence, 48 h; hit rate 2% among 360,000; Potency, µM (top dose mostly 46.1 µM), for the others: at the highest dose activity, negative = toxicity, most hits filed as cytotoxic;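 note: 0% = DMSO wells and -100% = cell-free medium wells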
#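 After a 2 h attachment period, IDH1KD HT-1080 cells took pin-transferred compound for 48 h at 37 °C; ATP-based luminescence after 10 min room-temperature reagent incubation reported viability.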
# HT1080NT lethal: kills 2HG-producing HT-1080-NT fibrosarcoma cells | Potency, µM (titrated, usually from 46.1 µM), for the others: at the top dose activity, negative = less viability, most hits filed as cytotoxic | hit rate 1.6% among 360,000 | HT-1080-NT fibrosarcoma viability, CellTiter-Glo ATP luminescence, 48 h;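 note: NT is the 2HG producing partner of a matched IDH1 knockdown line; 0% = DMSO-treated cells and -100% = media-only wells without cells; nearly all actives have a fitted effect of over 55% in size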
#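 Toxicity toward the 2HG-producing NT line was scored as %Activity, normalised to DMSO and no-cell wells, from CellTiter-Glo luminescence after 48 hours' treatment.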
# * hit, by the source's call; i = inactive; ? = inconclusive; · = not tested or not shown; ! = a repeat was not active; [ ] = remark or other dose. Calls come from the whole dose curve; as a rule, active = well fitted curve in the direction sought with a large enough effect; inconclusive = small, poorly fitted or top-dose-only effect, or another doubt; inactive = no such curve, though single readings can be large; an effect the other way counts as inactive or inconclusive. Potency is the fitted concentration of half-maximal effect.
SMILES,KB-V1 cytotox,SW480 rerep,KB-3-1 cytotox,MCF10A rerep,HT1080 IDH1KD tx,HT1080NT lethal
Cc1cccc(N=C2c3cc([N+](=O)[O-])ccc3-c3c2cc([N+](=O)[O-])cc3[N+](=O)[O-])c1,?,18µM*,15µM*,18µM*,-13%,-3%
CC/C(=C(\c1ccc(O)cc1)c1ccc(OCCN(C)C)cc1)c1ccccc1,?,?,i,?,18µM*,16µM*
NCC(=O)c1ccc(Cl)c(Cl)c1,i,·,?,·,·,·
CC(C)CCn1c(N)c(C(=O)OCC2CCCO2)c2nc3ccccc3nc21 (configuration not stated),?,17%,i,?,21µM*,?
O=c1[nH]c(=O)n(-c2ccccc2)c(O)c1/C=C1/C(c2ccccc2)=Nc2ccccc21,2.9µM*,?,3.3µM*,2.1µM*,2.1µM*,4.1µM*
COc1ccc(NC2=CC(=O)CC(c3ccccc3)C2)c(OC)c1 (configuration not stated),2.6µM*,-2%,?,24%,2.5µM*,3.5µM*
COc1ccc(CCNCc2ccc(F)cc2)cc1OC,i,-1%,i,5%,-8%,-2%
CC(=O)O[C@H](CC(=O)O)C[N+](C)(C)C,i,8%,i,0%,2%,-13%
Oc1ccc(-c2csc(-c3ccccc3)n2)cc1O,15µM*,-7%,?,2%,10µM*,11µM*
CCC(=NCc1cc(OC)cc(OC)c1)c1c(O)n(C)c(=O)n(C)c1=O,7.3µM*,-4%,?,0%,1%,9%
CC(=O)OC[C@]12CCC(C)=C[C@H]1O[C@@H]1[C@H](O)[C@@H](OC(C)=O)[C@@]2(C)[C@]12CO2,?,?,?,9%,0.21µM*,?
COC(=O)C1=C(c2ccc(F)cc2OCc2ccccc2)C[C@@H]2CC[C@H]1N2C(=O)NCc1cccc(OC)c1,i,14%,?,25%,-17%,-16%
O=C(CC1CCCCC1)c1c(O)c2ccccc2oc1=O,i,7%,5.8µM*,?,?,7.9µM*
CCC(=O)N1CC(=O)Nc2ccc(C)cc2C1c1ccc(F)cc1 (configuration not stated),i,·,i,·,·,·
COc1cc2c(cc1O)C[C@H]1NCCc3cc4c(c-2c31)OCO4,i,?,?,18µM*,?,?
COc1ccc2c(c1)[nH]c1c(C)nccc12,23µM*!,?,?,?,-7%,0%
CCOc1cccc(CNCCc2c(C)[nH]c3ccc(OC(F)(F)F)cc23)c1O,23µM*,?,i,?,18µM*,?
Cc1[nH]c2ccc(OC(F)(F)F)cc2c1CCNCc1cccc([N+](=O)[O-])c1,?,?,?,?,13µM*,15µM*
CCCCCCCCCCCCCCCC[n+]1ccccc1,?,5%,5.8µM*!,?,10µM*,12µM*
O=c1[nH]c2ccccc2n1C1CCN(Cc2ccc(-c3nc4ccc(F)cc4nc3-c3ccccc3)cc2)CC1,?,·,?,·,?,21µM*
CCCCCCC(=O)N/N=C/c1c(O)n(C2CC2)c(=S)[nH]c1=O,i,-4%,i,15%,-16%,-8%
CCCn1c(C)c(C(=O)c2cccc3ccccc23)c2ccccc21,?,20%,?,?,?,?
O=c1cccc2n1CC1CC2CN(Cc2cccc(Cl)c2Cl)C1 (configuration not stated),18µM*,2%,i,25%,?,-28%
C[N+](C)(C)CCCCCCCCCC[N+](C)(C)C,i,10%,i,9%,14%,?
CCCc1cc(-c2n[nH]c(C(=O)OCC)c2-c2cscn2)c(O)cc1O,i,-13%,i,?,?,1%
SMILES,KB-V1 cytotox,SW480 rerep,KB-3-1 cytotox,MCF10A rerep,HT1080 IDH1KD tx,HT1080NT lethal
Cc1cc(C)n(-c2ccc(NN=C(C#N)C#N)cc2)n1,i,113%,i,?,?,9%
CCOc1ccc(CN(CCc2ccc3c(c2)OCO3)Cc2cc(OC)ccc2O)cc1,i,·,i,·,·,·
O=Cc1cn(Cc2cccc([N+](=O)[O-])c2)c2ccccc12,?,-2%,?,?,-4%,-16%
CCCC(C)(COC(N)=O)COC(=O)NC1CC1 (configuration not stated),·,-1%,·,-5%,·,·
CC(=NCCN1CCOCC1)c1c(O)n(Cc2ccccc2)c(=O)[nH]c1=O,i,7%,i,-2%,0%,16%
Cc1nccc2c1[nH]c1ccc(Br)cc12,?,-2%,i,53%,-20%,-21%
CCc1ccc2nc(N3CCC(C(=O)N4CCC5(CC4)OCCO5)CC3)sc2c1,i,-55%[1.84 µM],?,?,-25%,?
Cc1ccc(C)c(NP(=O)(Oc2ccccc2)Oc2ccccc2)c1,i,-1%,?,21µM*,?,?
COc1ccc(CCN(C)Cc2c(F)cccc2F)cc1OC,12µM*,0%,i,?,-20%,13%
CC(=O)Nc1ccc(S(=O)(=O)N2CCSC2c2ccc(C)cc2)cc1 (configuration not stated),?,-4%,i,?,-25%,-15%
Clc1ccc(OCC#CCN2CCOCC2)cc1,?,-2%,i,-5%,9%,11%
O=C(O)c1cccc2c1NC(C(=O)O)C1CC(Sc3ccccc3[N+](=O)[O-])C(Cl)C21 (configuration not stated),i,-3%,i,0%,0%,2%
